Experimental data reported in the supplement of paper PMC13094657.
± gives the standard deviation of the averaged measurements.

system: MDA-MB-231; test: cell viability relative to vehicle unstimulated control (fraction); higher = more viable cells; details: pre-treatment time: 18 h then 24 h IFNg/TNF
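Note: viability of the cells left after supernatant collection, read with Deep Blue dye added for 4 h, as absorbance at 570 nm minus 600 nm.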

| SMILES | cell viability |
| --- | --- |
| C[C@@H]1CC[C@@]2(OC1)O[C@H]1C[C@H]3[C@@H]4CC=C5C[C@@H](O[C@@H]6O[C@H](CO)[C@@H](O[C@@H]7O[C@@H](C)[C@H](O[C@@H]8O[C@@H](C)[C@H](O)[C@@H](O)[C@H]8O)[C@@H](O)[C@H]7O)[C@H](O)[C@H]6O[C@@H]6O[C@@H](C)[C@H](O)[C@@H](O)[C@H]6O)CC[C@]5(C)[C@H]4CC[C@]3(C)[C@H]1[C@@H]2C [Formosanin C] (compound dose: 10 uM) | -0.00547 ± 0.0077 |
| C[C@@H]1CC[C@H]2[C@@H](C)C(=O)O[C@@H]3O[C@@]4(C)CC[C@@H]1[C@]32OO4 [Artemisinin] (compound dose: 10 uM) | 1.06 ± 0.079 |
| Cc1cc(O)c2c(=O)c3c(O)cc(O)c4c5c(O)cc(O)c6c(=O)c7c(O)cc(C)c8c1c2c(c34)c(c78)c65 [Hypericin] (compound dose: 10 uM) | 0.0887 ± 0.085 |
| CC1=C2[C@H]3OC(=O)[C@@H](C)[C@@H]3CC[C@@]2(C)C=CC1=O [Santonin] (compound dose: 10 uM) | 0.9716 ± 0.0046 |
| CC(C)[C@]12CC(=O)[C@H](C)[C@H]1C2 [α-Thujone] (compound dose: 10 uM) | 1.05 ± 0.058 |
| CC(=O)O[C@@H]1[C@H]2[C@@H](OC(=O)Cc3ccccc3)[C@@H](C)C[C@]2(OC(C)=O)C(=O)/C(C)=C/[C@@H]2[C@H](CC[C@]13CO3)C2(C)C [Euphorbia Factor L1] (compound dose: 10 uM) | 0.909 ± 0.045 |
| CC(C)C1=CC(=O)[C@@](C)(C2[C@H](O)C[C@@]3(C)[C@@H]4CC=C5[C@@H](CC[C@@H](OC6OCC(O)C(O)C6OC6OC(C)C(O)C(O)C6O)C5(C)C)[C@]4(C)C(=O)C[C@]23C)O1 (some centres not stated) [Picfeltarraenin IA] (compound dose: 10 uM) | 0.9887 ± 0.0091 |
